Results on 40 compounds are retold here after PubChem BioAssay (NCI).

Compounds without any hit were thinned out: in the full panel of roughly 83,000, 20% have a hit.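 The test compound was applied at a single concentration to cells in 96-well plates for 48 hours, and percent growth was recorded.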 Unmarked numbers belong to inactive results. Calls of active or inactive are those of the source. How the source made its calls: active means growth percent below 10; inactive means the rest.

This assay relates to HL-60(TB) leukemia. Nature of the assay: NCI-60 one-dose screen, 48 h (100 = growth as untreated, 0 = no growth, -100 = all killed). Particulars: 10 µM unless noted.
With `COc1cc(OC)c(NC(=O)n2ncc3cc(Nc4ncnc5ccccc45)ccc32)cc1Cl`, the growth was 82.9%. Next, `N#Cc1c(NC(=O)c2cccs2)[n+]([O-])c2cc(C(F)(F)F)ccc2[n+]1[O-]`: 89%; `N#CC1=C(c2ccccc2)Nc2c(c(-c3ccc(Cl)cc3)nn2-c2ccccc2)C12C(=O)Nc1ccc(Cl)cc12` (stereo not given): 48.2%.

For the compound `CCOC(=O)c1cnn(CC(O)CC)c1NC(=O)NCc1ccccc1C(F)(F)F` (stereo not given), the growth is 76.4%. Next, `C#CCn1cnc2cnc(Nc3cccc(NC(=O)CCl)c3)nc21`: -7.95% [6.25 µM] (active); `CCn1c2c(c3ccccc31)SC1c3cccn3CCN1C2=S` (stereo not given): 87.5%; `C=C(CC(=O)OC)C(C)=O`: 95.8%. To `O=C(/C=C/c1cc2ccccc2[nH]c1=O)c1ccc(O)cc1` belongs 16%. On to `[O-][n+]1c2ccccc2[n+]([O-])c2c3ccccc3[nH]c21`, for which the growth was 100%.

Take `N#Cc1cccc(-c2nc3ccccn3c2NCCN2CCOCC2)c1`: the growth is 101%. Regarding `CCCC(CCC)(C(N)=O)C(=O)O`, the growth was 104%. Consider `C/C(=C(/c1ccccc1)c1ccc(N2C(=O)c3cccc4c(NCc5ccccc5)ccc(c34)C2=O)cc1)c1ccccc1`, for which the growth is 103%. To `COc1ccc(C(=O)N/N=C/c2ccc(O)cc2O)cc1Nc1ccnc(C(F)(F)F)c1` belongs 14.4%; to `Cc1cccc(NC(=O)c2sc3nc4c(cc3c2N)CCC4)c1C`, 8.43% (active).

Consider `O=C(CCCN1CCC(O)(c2ccc(Br)cc2)CC1)c1ccc(F)cc1`, for which the growth was 72.5%. To `Cn1cc(-c2ccc3cc(-c4ccc(CC(=O)Nc5cc(C(C)(C)C)on5)cc4)cnc3c2)cn1` belongs -14.3% (active); to `COc1ccc2nc(NC(=O)/C(=C/c3cc(OC)c(OC)c(OC)c3)c3ccc(OC)c(OC)c3)sc2c1`, 94.5%.

For `COc1ccc(C(=O)c2cc(OC)c(OC)c(OC)c2)cc1/C=C/C(=O)c1ccc2c(c1)OCO2`, the growth was 27.5%. To `COc1ccccc1C(OC(C)=O)OC(C)=O` belongs 87%; to `Oc1ccc(C(c2ccc(O)cc2)c2ccc(Cl)cn2)cc1`, 101%; to `COc1ccc(Cl)cc1Nc1nc(C(F)(F)F)ccc1C(=O)N/N=C/c1cccnc1`, 21.8%.

Turning to `O=Nc1ccc(O)cc1`, the growth is 77%. Take `O=S(=O)(NCCCNc1nccc(-c2c(-c3ccc(O)cc3)nc3sccn23)n1)c1ccc(F)cc1`: the growth was -32.3% (active).

In the case of `Cn1c(=O)c2c(nc(Cl)n2CCl)n(C)c1=O`, the growth was 45.7%.

As for `CN(C)CCCN=c1cc2c(=O)n(CCCN(C)C)c(=O)c3c(NCCCN(C)C)cc4c(O)n(CCCN(C)C)c(=O)c1c4c3-2`, the growth was 61.2%. To `CSc1nnc(-c2sc3nnc(-c4ccccc4)c(-c4ccccc4)c3c2O)o1` belongs 107%; to `CC1=C(SCCC(=O)OC(C[Se]C2=C(C)C(=O)c3ccccc3C2=O)C(=O)NC(C)(C)C)C(=O)c2ccccc2C1=O` (stereo not given), 8.81% (active). To `C=C1CCC2C3(C)COC(c4ccc(OC)cc4Br)OC3CCC2(C)C1/C=C/C1=CCOC1=O` (stereo not given) belongs 31.8%; to `CCOC(=O)CC1CSC(c2cccc(Cl)c2)=N1` (stereo not given), 98.8%; to `COc1ccc(C(=O)NC(=O)Nc2ccc3c(c2)NC(=O)/C3=C\c2[nH]c(C)c(C(=O)O)c2C)cc1`, 95.2%. To `COC1OC(C(COC(C)=O)OC(C)=O)C(OC(C)=O)C(OC(C)=O)C1OC(C)=O` (stereo not given) belongs 132%; to `OCCOCC(F)(F)F`, -0.411% (active).

`Cc1cc(NC(=O)c2ccccc2)c(Cl)cc1N`: the growth is 54.7%.

Regarding `O=C1c2ccccc2NC(c2cn(-c3ccccc3)nc2-c2cccs2)N1Cc1ccccc1` (stereo not given), the growth was -6.57% (active). To `COc1ccc(-c2cc(/C=C/C(=O)c3ccc(N)cc3)[nH]n2)cc1OC` belongs 20.1%; to `NC(=O)C1(Nc2ccc(Br)cc2)CCCC1`, 94.8%; to `O=C(Nc1ccccc1)c1ccco1`, 95.7%. Next, `O=C1c2cc(S(=O)(=O)O)ccc2C(=O)c2c1cccc2[N+](=O)[O-]`: 101%; `C=C(C)[C@@H]1CC[C@]2(C(N)=O)CC[C@]3(C)[C@H](CC[C@@H]4[C@@]5(C)CC[C@H](O)C(C)(C)[C@@H]5CC[C@]43C)[C@@H]12`: 1.17% [100 µM] (active); `O=[N+]([O-])c1cc(CCl)ccc1OCCBr`: 119%.
